We go through 21 compounds from PubChem BioAssay (NCI).

Structures are written as SMILES. About 83,000 compounds went through this panel and 20% of them were active in at least one assay; those are over-represented in the sample as a whole.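 Percent growth is the endpoint: 0 to 100 indicates growth inhibition (40 means 60% inhibition), 0 means no net growth, and negative values indicate cell death.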 Unmarked numbers belong to inactive results. Activity calls are given as the source filed them. Rule for the calls: active = growth percent below 10; inactive = the rest.

Common to all, as to assay: NCI-60 one-dose screen, 48 h (100 = growth as untreated, 0 = no growth, -100 = all killed)
Common to all, as to details: 10 µM unless noted

Test [1] deals with SK-MEL-2 melanoma.
The test system of test [2] is EKVX NSCLC.
Test [3] relates to SN12C renal.
Test [4] has as its system UO-31 renal.
Test [5] deals with TK-10 renal.
Test [6] deals with ACHN renal.
The test system of test [7] is CAKI-1 renal.
The test system of test [8] is A498 renal.
For test [9], the system named is CCRF-CEM leukemia.
For test [10], the system named is MOLT-4 leukemia.

Consider `Cn1ccnc1C(=O)/C=C/c1ccc(C(=O)Nc2ccc(Cl)cc2)cc1`, for which the growth in test [1] is 82.4%; in test [2], 8.52% (active); in [3], 0.398% (active); in [4], -74.7% (active); in test [5] it was 16.9%; in [6], -39.9% (active). Moreover, the growth was -2.07% (active) in test [7], 19.5% in test [8], 8.42% (active) in test [9] and 5.13% (active) in [10].

As for `CSc1nnc(-c2cc3c([nH]c4ccccc43)c(-c3cccc(O)c3)n2)n1-c1ccccc1`, the growth in test [1] was 12.9%; in test [2] it was 45.8%; in test [3] it was 43.7%; in [4], 39.7%; in test [5], 62.2%; in test [6], 36.3%. For the same compound, the growth was 44.6% in [7], 25.5% in test [8], 21.8% in test [9] and 26.6% in test [10].

On to `Cc1[nH]c(C(=O)Nc2ccccc2OC2CCNCC2)c(Cl)c1Cl`, for which the growth in test [1] was 24.2%; in [2] it was 43%; in test [3], -53.2% (active); in test [4], -75.8% (active); in test [5], -3.07% (active); in [6], -19.2% (active). The growth was 1.32% (active) in test [7], 67.6% in test [8], 1.15% (active) in [9] and 4.46% (active) in [10].

In the case of `COc1ccc(-c2nn(-c3cccc(Cl)c3)cc2-c2cc(-c3ccc(Br)cc3)nc(N)n2)cc1`, the growth was 99.7% in test [1]; 92.3% in test [2]; 92.7% in test [3]; 76% in test [4]; 104% in [5]; 103% in test [6]. The growth was 77.3% in test [7], 81.6% in [8], 92.7% in [9] and 88.3% in [10].

Turning to `CC1(C)CC(=O)C2=C(C1)N(c1ccc(OC(F)(F)F)cc1)C(N)=C(C#N)C2c1ccc(Br)cc1F` (stereo not given), the growth in test [1] is 88.6%; in [2], 82%; in [3], 58.7%; in test [4], 70.3%; in test [5], 119%; in test [6] it was 41.1%. Moreover, the growth was 50.3% in test [7], 31.4% in test [8], 85.6% in test [9] and 63% in test [10].

With `CCN(CC)Cc1cc(C=C2C(=O)NC(=S)NC2=O)cc(OC)c1O`, the growth was 119% in [1]; 106% in test [2]; 100% in test [3]; 90.1% in test [4]; 110% in test [5]; 107% in test [6]. In addition, the growth in [7] is 99.3%; in [8], 98.8%; in test [9], 104%; in test [10] it was 108%.

Regarding `CC(=O)c1c(C)nc(SCC(=O)Nc2cccc(O)c2)n1-c1ccc(Cl)cc1`, the growth in test [1] is 104%; in test [2] it was 96.4%; in [3], 83.8%; in [4], 86.3%; in test [5], 107%; in [6] it was 107%. The growth in test [7] is 90.6%; in [8] it was 91.9%; in [9] it was 96%; in test [10], 95.4%.

With `C=CCOC(=O)Nc1cccn([C@H](Cc2ccccc2)C(=O)NCCC(C)C)c1=O`, the growth in test [1] is 115%; in [2], 104%; in test [3] it was 98.7%; in [4], 88.7%; in [5] it was 111%; in test [6], 103%. Further, the growth is 89.8% in test [7], 114% in [8], 77.1% in test [9] and 93.6% in test [10].

Consider `O=S(=O)(NCCNc1nccc(-c2c(-c3ccc(F)c(O)c3)nc3occn23)n1)c1ccc(Cl)cc1`, for which the growth in test [1] was 42.2%; in test [2], 104%; in test [3], 80.7%; in [4] it was 81.6%; in test [5], 122%; in test [6], 76.5%. Further, the growth in test [7] was 92.7%; in [8], 97.9%; in test [9], 70.7%; in test [10], 84.1%.

`CCCCCCC12CCC(=O)N1CCc1cncn12` (stereo not given): the growth in test [1] was 108%; in test [2], 99.9%; in test [3], 102%; in test [4] it was 109%; in test [5], 92.5%; in test [6], 109%. Moreover, the growth in [7] is 109%; in test [8], 99.2%; in test [9], 95.4%; in [10], 104%.

Regarding `Cc1cccc(/C=C2\CN(C(=O)OC(C)(C)C)C/C(=C\c3cccc(C)c3)C2=O)c1`, the growth was 95.3% in [1]; 93.4% in test [2]; 95.4% in test [3]; 69% in test [4]; 96.1% in test [5]; 84% in test [6]. The growth was 73.5% in [7], 93.9% in test [8], 8.66% (active) in [9] and 51.8% in test [10].

For `Cc1ccc(Nn2c(SCC(=O)Nc3nc(-c4ccccc4)cs3)nc(C)c2C)cc1`, the growth in test [1] was 81.4%; in [2], 49.7%; in [3], 64.3%; in [4] it was 51.6%; in [5], 72.7%; in test [6], 60.9%. The growth in test [7] was 53.6%; in test [8], 92.5%; in test [9] it was 57.7%; in [10], 54.7%.

On to `N#CC1=C(N)Oc2c(c(=O)[nH]c3ccc(Cl)cc23)C12C(=O)c1ccccc1C2=O`, for which the growth was 115% in test [1]; 95.2% in [2]; 94.8% in test [3]; 70.2% in [4]; 129% in test [5]; 95.1% in test [6]. The growth in test [7] was 80.5%; in test [8] it was 88%; in [9], 107%; in test [10], 116%.

As to `C=CC[Se]C(=O)Cc1c(C)n(C(=O)c2ccc(Cl)cc2)c2ccc(OC)cc12`, the growth is 8.51% (active) in test [1]; -62.6% (active) in test [2]; -30.4% (active) in test [3]; -80% (active) in [4]; -33.5% (active) in test [5]; -61% (active) in [6]. For the same compound, the growth was -59.3% (active) in test [7], -28.1% (active) in [8], 10.5% in [9] and 5.11% (active) in [10].

In the case of `Cc1nc2sc(C(=O)Nc3cccc4ccccc34)c(N)c2cc1C(O)c1ccccc1` (stereo not given), the growth is 25.3% in test [1]; 39.4% in [2]; 12.7% in test [3]; 33.4% in test [4]; 52.6% in [5]; 24.4% in test [6]. Further, the growth in [7] is 29.5%; in [8] it was -13.7% (active); in test [9], 6.95% (active); in test [10], 6.27% (active).

`C[PH+](c1nc2ccccc2nc1[PH+](C)C(C)(C)C)C(C)(C)C.C[PH+](c1nc2ccccc2nc1[PH+](C)C(C)(C)C)C(C)(C)C.[Au+].[Cl-]` (stereo not given): the growth in test [1] was -76.6% (active); in test [2], -82.5% (active); in test [3] it was -59.1% (active); in test [4], -90.9% (active); in [5] it was -91.6% (active); in test [6] it was -97.1% (active). Also, the growth in [7] is -93.4% (active); in test [8] it was -99.1% (active); in [9], 12.2%; in [10], 8.3% (active).

As for `COC1=CC(c2ccc[nH]2)=N/C1=C\c1[nH]c(C)c(CC(=O)NCc2ccccc2)c1C`, the growth in test [1] is 16.7%; in [2], 21.1%; in test [3] it was 29.1%; in test [4] it was -17.4% (active); in test [5], 24.9%; in test [6], 8.33% (active). The growth in [7] is 1.97% (active); in [8], -5.8% (active); in test [9], 22.4%; in test [10] it was 3.45% (active).

Take `CC(C)(Sc1cc(C(C)(C)C)c(OC(=O)CCCC(=O)O)c(C(C)(C)C)c1)Sc1cc(C(C)(C)C)c(OC(=O)CCCC(=O)O)c(C(C)(C)C)c1`: the growth in [1] was 55.2%; in [2] it was 47.2%; in test [3], 19.6%; in test [4], 37.9%; in test [5], 58.6%; in test [6] it was 26.9%. In addition, the growth is 52.8% in [7], 66.5% in [8], 37.8% in test [9] and 26.6% in test [10].

`OCCn1cc(-c2nc(-c3c[nH]c4ncccc34)cs2)c2ccccc21`: the growth in test [1] was 98.6%; in test [2] it was 32%; in test [3], 80%; in [4], 37.8%; in test [5], 82.5%; in test [6] it was 69.3%. Moreover, the growth was 73.7% in test [7], 34.7% in test [8], 84.8% in test [9] and 71.2% in test [10].

For `C#CCOc1cccc(Nc2ncnc3cc(NC(=O)C=C)ccc23)c1`, the growth in test [1] was 25.3%; in test [2], 32.5%; in test [3] it was 13.2%; in test [4], 16.8%; in test [5] it was -12.6% (active); in test [6], 17.2%. For the same compound, the growth in test [7] was 16%; in [8], 26.8%; in test [9], 2.9% (active); in test [10], 7.88% (active).

For the compound `Cc1c(O)cc(-c2cnc(Nc3ccccc3)s2)c(O)c1C`, the growth in test [1] is 99.4%; in test [2], 87.9%; in [3], 94%; in test [4], 86.9%; in [5], 134%; in test [6], 91.6%. Moreover, the growth is 86.9% in test [7], 75.1% in test [8], 78.5% in [9] and 62.8% in test [10].
